Seven molecules from PubChem BioAssay (Tox21) can be followed below.

SMILES strings stand for the structures. Values without a mark were called inactive. Records with an inconclusive call do not appear. Activity calls are given as the source filed them. Unless noted, calls follow the shape of the dose curve; as a rule, active = well fitted curve in the direction sought with a large enough effect in the repeat runs; inconclusive = weak or mixed curves; inactive = no such curve, though single readings can be large; an effect the other way counts as inactive or inconclusive.

The nature of experiment [1]: qHTS assay to identify small molecule agonists of the hypoxia (HIF-1) signaling pathway - cell viability counter screen (AID 1224844; calls by dose curve; also: nearly all actives have a fitted effect of over 50% in size; also: potency is read from the fitted curve at half-maximal effect). The method, boiled down: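 Tox21 10K compounds were added to HRE-bla ME-180 cells (0.5% dialyzed FBS) and incubated 17 hrs at 37C; ATP-based CellTiter-Glo luminescence then reported cell viability in the same wells.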
The nature of experiment [2]: qHTS assay to identify small molecule agonists of H2AX (AID 1224845; active = well fitted activation curve with a large enough effect in the signal ratio in the repeat runs, not every such curve was filed as active; the % refers to the signal ratio). Summed up:
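Phospho-H2AX Ser139 measured by HTRF (ex 320 nm; em 665 and 620 nm) after 24 hr antibody incubation. Compounds, 15 concentrations, 0.76% DMSO, were applied to CHO-K1 cells for 3hr at 37C before lysis.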

A short description of experiment [3]: qHTS assay to identify small molecule agonists of the hypoxia (HIF-1) signaling pathway (AID 1224846; active = well fitted activation curve with a large enough effect in the signal ratio in the repeat runs, not every such curve was filed as active; the % refers to the signal ratio). Summed up: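 Steps: seed ME-180 HRE-bla cells (2,000/well, 0.5% dialyzed FBS); incubate 5 hrs at 37C; pin-transfer compounds or DMSO; incubate 17 hrs; add LiveBLAzer B/G substrate CCF4-AM; measure reporter activation by FRET.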
Experiment [4] is described as follows: qHTS assay to identify small molecule agonists of H2AX - cell viability counter screen (AID 1224847; calls by dose curve;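 also: wild-type CHO-K1 cells; top concentration of the series differs between compounds; nearly all actives have a fitted effect of over 30% in size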). The method, boiled down:
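Counter-screen for viability: CellTiter-Glo ATP luminescence read after 3 h compound treatment (15-point titration, 0.76% DMSO final) of CHO-K1 cells at 37C, with 30 min room-temperature reagent incubation.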

The nature of experiment [5]: qHTS assay to identify small molecule antagonists of the estrogen related receptor (ERR) signaling pathway from Tox21 library (AID 1224848). Also: nearly all actives have a fitted effect of over 50% in size. Also: potency is read from the fitted curve at half-maximal effect. The method, boiled down: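 Antagonist-mode screen of the Tox21 10K library in an NTP-provided ERR reporter cell line; 18 h compound exposure at 37 C, luminescence measured with ONE-Glo.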
On the technique in general: qHTS replaces the single test concentration by a dilution series.

Experiment [6] in a line: qHTS assay to identify small molecule agonists of the estrogen related receptor (ERR) signaling pathway from Tox21 library (AID 1224849; calls by dose curve; also: nearly all actives have a fitted effect of over 15% in size). As to conditions: ERR reporter cell line, ONE-Glo luciferase, 18 h; at 92.4 µM (top of the series) unless noted. Summed up:
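Agonist signal is luciferase luminescence from an ERR reporter cell line treated 18 h at 37 C with DMSO-dissolved compounds, read 30 min after ONE-Glo addition at room temperature.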

Experiment [7] can be described thus: qHTS RealTime-Glo MT Cell Viability Assay in HepG2 cells - 24 hour (AID 1224867). Also: nearly all actives have a fitted effect of over 50% in size. The method, boiled down:
(§1)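 Viability was tracked continuously by NanoLuc luminescence from prosubstrate reduced by living HepG2 cells, at successive time points over 40 h of compound exposure. Cells with reagent were preincubated 5 h at 37 °C before compound addition.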

The nature of experiment [8]: qHTS RealTime-Glo MT Cell Viability Assay in HEK293 cells - 32 hour (AID 1224868). Also: top concentration of the series differs between compounds; nearly all actives have a fitted effect of over 50% in size. The method, boiled down:
(§2)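 Viability tracked continuously by luminescence as live cells reduce a prosubstrate for NanoLuc; HEK293 cells preincubated 5 h, compound-treated at 37 C, and read at 0, 8, 16, 24, 32 and 40 h.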

A short description of experiment [9]: A CellTox Green Cytotoxicity Assay to monitor cytotoxicity in HEK293 cells - 0 hour (AID 1224869). Also: nearly all actives have a fitted effect of over 50% in size. Also: potency is read from the fitted curve at half-maximal effect. Summed up:
(§3)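 Cytotoxicity was tracked continuously in HEK293 cells by a DNA-binding dye excluded from viable cells. Compounds were transferred in DMSO 5 h after seeding; fluorescence was recorded at intervals up to 40 h.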

Experiment [10] is described as follows: qHTS RealTime-Glo MT Cell Viability Assay in HepG2 cells - 40 hour (AID 1224870). Also: nearly all actives have a fitted effect of over 50% in size. The method, boiled down:
(§4)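 Real-time viability: cells seeded at 600 per well together with NanoLuc and cell-permeant prosubstrate, compounds added after 5 h incubation. Luminescence tracked at 0, 8, 16, 24, 32 and 40 h of exposure.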

A short description of experiment [11]: A CellTox Green Cytotoxicity Assay to monitor cytotoxicity in HEK293 cells - 40 hour (AID 1224871). Also: nearly all actives have a fitted effect of over 45% in size. Also: potency is read from the fitted curve at half-maximal effect. The method, boiled down:
as §3

Experiment [12] can be described thus: qHTS RealTime-Glo MT Cell Viability Assay in HEK293 cells - 16 hour (AID 1224872). The method, boiled down: as §2
The nature of experiment [13]: qHTS RealTime-Glo MT Cell Viability Assay in HepG2 cells - 8 hour (AID 1224873). Also: nearly all actives have a fitted effect of over 55% in size. The method, boiled down: as §4
The nature of experiment [14]: qHTS RealTime-Glo MT Cell Viability Assay in HEK293 cells - 40 hour (AID 1224874). Also: nearly all actives have a fitted effect of over 50% in size. To be noted: RealTime-Glo luminescence; max response: stronger effect = lower value. The method, boiled down: (§5)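 Nonlytic bioluminescent viability monitoring. HEK293 at 600 cells/well with reagent; 5 h settle; compound transfer by pintool; plates held at 37 C and read at set time points.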
The nature of experiment [15]: A CellTox Green Cytotoxicity Assay to monitor cytotoxicity in HEK293 cells - 24 hour (AID 1224875). Also: nearly all actives have a fitted effect of over 45% in size. Also: potency is read from the fitted curve at half-maximal effect. Summed up: as §3
Experiment [16] is described as follows: qHTS RealTime-Glo MT Cell Viability Assay in HepG2 cells - 32 hour (AID 1224877). Also: nearly all actives have a fitted effect of over 55% in size. Summed up:
as §1

Experiment [17] in a line: A CellTox Green Cytotoxicity Assay to monitor cytotoxicity in HepG2 cells - 40 hour (AID 1224879). Also: nearly all actives have a fitted effect of over 40% in size. Also: potency is read from the fitted curve at half-maximal effect. The method, boiled down:
(§6)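 Real-time, homogeneous cytotoxicity readout: dead-cell DNA staining by CellTox Green in HepG2 monolayers, fluorescence measured at timed intervals up to 40 h of continuous compound exposure.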

Experiment [18] can be described thus: qHTS RealTime-Glo MT Cell Viability Assay in HEK293 cells - 0 hour (AID 1224880). Also: top concentration of the series differs between compounds; nearly all actives have a fitted effect of over 45% in size. The method, boiled down:
as §5

A short description of experiment [19]: A CellTox Green Cytotoxicity Assay to monitor cytotoxicity in HepG2 cells - 16 hour (AID 1224876). Also: nearly all actives have a fitted effect of over 45% in size. Also: potency is read from the fitted curve at half-maximal effect. Summed up:
as §6

The nature of experiment [20]: A CellTox Green Cytotoxicity Assay to monitor cytotoxicity in HepG2 cells - 24 hour (AID 1224878). Also: nearly all actives have a fitted effect of over 45% in size. Also: potency is read from the fitted curve at half-maximal effect. The method, boiled down: as §6
% is scaled to controls: 0 for no effect and ±100 for the full control effect.

Take `CCOC(=O)Cc1cccc2ccccc12`: the Potency entry in experiment [1], in [2], in experiment [3], in experiment [4], in experiment [5] and in experiment [7] was “inactive” throughout. Besides, the Potency entry in experiment [8], in experiment [9], in [10], in [11], in experiment [12] and in [13] was “inactive” throughout. In addition, the Potency entry in experiment [15], in experiment [16] and in [18] was “inactive” each time. Further, the activity change, positive = activation in [6] is -0.505%. Also, in experiment [14], the max response was -4.39%. Also, the Potency in [17] was 21.9 µM (active).

Turning to `NC(=O)C(c1ccccc1)(c1ccccc1)[C@@H]1CCN(CCc2ccc3c(c2)CCO3)C1`, the Potency result in experiment [1], in experiment [2], in experiment [3], in [4], in experiment [5] and in experiment [7] was “inactive” each time. The Potency entry in experiment [10], in [13], in experiment [16] and in [18] was “inactive” throughout. Also, in [6], the activity change, positive = activation is -1.44% [at 42.5 µM]. The Potency was 21.3 µM (active) in experiment [9]; 21.3 µM (active) in experiment [11]; 21.3 µM (active) in [15]; 23.9 µM (active) in [19]; 21.3 µM (active) in experiment [20]; 23.9 µM (active) in [17].

On to `CCc1c(C(=O)NN2CCCCC2)nn(-c2ccc(Cl)cc2Cl)c1-c1ccc(Br)cc1`, for which the Potency was 21.9 µM (active) in [1] and 1.22 µM (active) in experiment [5]. Besides, the Potency result in experiment [2], in experiment [3], in experiment [4], in [9], in [11] and in [12] was “inactive” in each case. Further, the Potency entry in [15], in experiment [19], in experiment [20], in [17] and in experiment [18] was “inactive” throughout. Further, in experiment [6], the activity change, positive = activation is -62%.

With `O=C1CCC(=O)O1`, the Potency entry in experiment [1], in experiment [2], in experiment [3], in experiment [4], in [5] and in experiment [7] was “inactive” in each case. For the same molecule, the Potency result in [8], in experiment [10], in [12], in experiment [13], in [15] and in experiment [19] was “inactive” each time. In addition, the Potency result in experiment [16], in experiment [20], in experiment [17] and in [18] was “inactive” each time. Besides, in [6], the activity change, positive = activation is 5.7%. Besides, in [14], the max response is 3.63%.

Consider `CC(C)(O)c1ccc(CNC(=O)c2cccnc2Oc2ccc(F)cc2)cc1`, for which the Potency result in [1], in experiment [2], in [3], in experiment [4], in experiment [7] and in experiment [9] was “inactive” in each case. Besides, the Potency entry in [10], in experiment [11], in experiment [13], in [15], in experiment [16] and in [20] was “inactive” in each case. Moreover, the Potency result in experiment [17] and in experiment [18] was “inactive” each time. Moreover, in [5], the Potency was 30.6 µM (active). Further, the activity change, positive = activation in [6] is -45%.

As to `COCCCN1CCC(NC(=O)c2cc(Cl)c(N)c3c2OCC3)CC1`, the Potency result in [1], in experiment [2], in experiment [3], in experiment [4], in [5] and in [7] was “inactive” in each case. The Potency result in experiment [8], in [10], in [11], in experiment [12], in [13] and in [15] was “inactive” in each case. For the same molecule, the Potency entry in experiment [19], in experiment [16], in [20], in experiment [17] and in [18] was “inactive” in each case. Moreover, the activity change, positive = activation in experiment [6] is 5.44% [at 42.5 µM]. In experiment [14], the max response is -14%.

Consider `COC(C)OC`, for which the Potency result in experiment [1], in experiment [2], in experiment [3], in [4], in [5] and in experiment [7] was “inactive” throughout. In addition, the Potency entry in experiment [8], in [9], in experiment [10], in experiment [11], in [13] and in experiment [15] was “inactive” throughout. Besides, the Potency entry in experiment [16], in experiment [20], in experiment [17] and in [18] was “inactive” in each case. In addition, in experiment [6], the activity change, positive = activation is -2.66%. Further, the max response in experiment [14] is 5.31%.
